BJeLR viab HTS: lowers viability of BJeLR cells. BJeLR fibroblasts viability, CellTiterGlo ATP luminescence, 48 h; HRASV12, hTERT and SV40 LT/ST transformed. AID 2275. viability loss activity score, % (no concentration beside the values). 0.64% of 30,000 active; in the data active = viability loss activity score above about 50%; inconclusive = no clear call, values can overlap the other calls; inactive = below about 35%;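 also: higher score means fewer live cells and less ATP luminescence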
A1 inh: blocks A1 activity; MEF A1-2A-BIM cells, caspase-Glo luminescence, 3 h; percent of clofoctol signal, DMSO as zero; caspase activation, % (no concentration beside the values); 0.51% of 21,000 active; AID 2241;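 active = most replicate scores above 10, or exactly half above 10 with mean activity above 10; inconclusive = mean activity below 10 while half the replicates exceed 10; inactive = most replicate scores below 10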;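 also: effector caspase 3 and 7 activity cleaving a DEVD luciferin substrate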
Large screens that a line does not name were inactive. Most compounds without a hit are left out; they make up all but 0.86% or so of the library.

Cc1ccc2nc(-c3ccccc3)cn2c1	BJeLR viab HTS 78
Cc1ccc(C)c(N2CCN(S(=O)(=O)c3ccc4nc(-c5ccccc5)[nH]c4c3)CC2)c1	none (no result: A1 inh)
CC1CCCN(C(=O)c2ccc(NS(=O)(=O)c3cccs3)cc2)C1 (centres undefined)	none (no result: A1 inh)
Cn1nc(-c2ccccc2F)c2cc(C(=O)NCCCN3CCN(c4ccc(F)cc4)CC3)sc21	none (no result: A1 inh)
CCc1nc(N)nc(N)c1-c1ccc(Cl)cc1	BJeLR viab HTS 77
O=C(Cc1ccc(Cl)cc1)NC1=NCCS1	none (no result: A1 inh)
CCn1c2c(c3cc(C4CCCCC4)ccc31)CCC/C2=N\O	A1 inh 15
Cc1cc(Sc2nnc(/N=C/N(C)C)s2)c2ccccc2n1	BJeLR viab HTS 54
Nc1cccc(-c2cc3c(Oc4cccc(O)c4)ncnc3[nH]2)c1	A1 inh 23
COC(=O)CN(Cc1ccccc1)S(=O)(=O)c1ccc(C)cc1	none
Cc1cccc(C2Sc3ccccc3N=C3c4ccccc4C(=O)C32)c1 (centres undefined)	none
CCC(C)CC(C)/C=C\C1OC2=C(C(=O)OC2(C)O)C(O)C1O (centres undefined)	BJeLR viab HTS 104
COc1ccc2nc3sc(C(=O)N(C)c4ccc(Cl)cc4)cc3cc2c1	none (no result: A1 inh)
Cc1ccc2nc(-c3ccncc3)cc(-c3ccccc3)c2c1	A1 inh inconclusive
COc1ccc(NCC(=O)n2c3ccccc3c3ccccc32)cc1	none (no result: A1 inh)
CC1=CC(C)(C)N(C(=O)Nc2ccc(C)cc2)c2ccccc21	none (no result: A1 inh)
CCCn1nc(NC(=O)c2cccc(Cl)c2)c2cc3cc(C)ccc3nc21	A1 inh 12
CCOC(=O)CSc1nnc(CNC(=O)c2cccs2)n1C	none (no result: A1 inh)
CCc1ccc(NC(=O)C2c3ccccc3C(=O)N(C)C2c2cccs2)cc1 (centres undefined)	none (no result: A1 inh)
O[C@@H]1[C@@H](O)C=C2CCN3Cc4cc5c(cc4[C@H]1C23)OCO5 (some centres undefined)	none
Cc1nnc(Sc2nc(Nc3ccccc3)nc(Nc3ccccc3)n2)s1	none
Cc1ccc(S(=O)(=O)N[C@@H](Cc2ccccc2)C(=O)CCl)cc1	A1 inh 16
CC1CCN(C(=O)C(Cc2ccccc2)NS(=O)(=O)c2ccc3c(c2)c(=O)n(C)c(=O)n3C)CC1 (centres undefined)	none (no result: A1 inh)
CNC(=O)Cn1cc2c(n1)-c1c(oc(C(=O)N3CCCC3)c1C)CC2	none
C=C(C)CC1(NC(C)c2ccccc2)CCCCC1 (centres undefined)	A1 inh 9.8
Cc1nc(C(F)(F)F)ccc1NC(=O)NCCNc1cccc(C(F)(F)F)n1	none (no result: A1 inh)
COc1ccc(C2C(C(=O)NCC3CCCO3)c3ccccc3C(=O)N2C)cc1 (centres undefined)	none (no result: A1 inh)
CCCOc1ccc(C(=O)NCC2(c3ccc(OC)cc3)CCOCC2)cc1	none (no result: A1 inh)
CCOC(=O)c1sc2sc(C(=O)OCC)c(-c3ccc(Cl)cc3)c2c1N	none
Cc1ccc(-c2cn3cccnc3n2)cc1NC(=O)c1ccccc1	none (no result: A1 inh)
Cc1cccc(CCNC(=O)[C@H](Cc2ccccc2)N2Cc3ccccc3C2=O)c1	none (no result: A1 inh)
COC(=O)c1cc(NC(=O)c2cccc(Cl)c2)cc(C(=O)OC)c1	none
Cc1cc(=O)oc2cc(OCC(N)=O)c(Cl)cc12	none
On1onc2c3cc(-c4ccccc4)nc3ccc21	BJeLR viab HTS 61
O=C(Oc1ccccc1/C=C1/N=C2CCCCCN2C1=O)c1ccccc1Cl	none
CO[C@@]12[C@H](COC(N)=O)C3=C(C(=O)C(C)=C(N)C3=O)N1C[C@@H]1N[C@@H]12	BJeLR viab HTS 58
C[C@@H]1CN([C@H](C)CO)C(=O)c2cc(N(C)C)ccc2O[C@@H]1CN(C)Cc1ccc(C(=O)Nc2ccccc2N)cc1	BJeLR viab HTS 54 (no result: A1 inh)
Cc1ccc(OCC(=O)NCc2ccccc2)cc1	none (no result: A1 inh)
C[C@@H]1CN([C@H](C)CO)C(=O)c2cc(NS(=O)(=O)c3cccs3)ccc2O[C@H]1CN(C)C(=O)Nc1ccc(F)cc1	none
COC(=O)C(Cc1c[nH]c2ccccc12)NS(=O)(=O)c1ccc(Cl)cc1 (centres undefined)	none
Cc1onc(-c2ccccc2)c1CNC(=O)C1CCC1	none
COC(=O)Cc1[nH]n(-c2nc3ccccc3s2)c(=O)c1C=Nc1ccc(C)cc1	none (no result: A1 inh)
CC(C)CCOc1ccc(C(=O)C(CN2CCOCC2)c2ccccc2)cc1 (centres undefined)	BJeLR viab HTS 78
CCCNC(=O)c1cc(C)nn1-c1ccccc1	none (no result: A1 inh)
CN(C)c1ccc(C(=C2C=CC(=[N+](C)C)C=C2)c2ccc(N(C)C)cc2)cc1	BJeLR viab HTS 127, A1 inh 58
CCOC(=O)C1CCN(C(c2cccc(Cl)c2)c2c(NC(C)=O)sc3c2CCCC3)CC1 (centres undefined)	none
Cc1ccc(S(=O)(=O)NC(=O)NCC2CCN(C(=O)OC(C)(C)C)CC2)cc1	none
NS(=O)(=O)c1ccc(CCNC(=O)c2cccn3c(=O)c4cc5ccccc5cc4nc23)cc1	A1 inh 13
CNC[C@@H]1Oc2ccc(NC(=O)Nc3c(C)noc3C)cc2C(=O)N([C@@H](C)CO)C[C@@H]1C	none
C=C1C(=O)O[C@@H]2[C@H]3O[C@]3(C)CCC=C(C)CC[C@@H]12	none
Cc1[nH]c2ccccc2c1C(c1c(C)[nH]c2ccccc12)C(C)C	none
C[C@H](CO)N1C[C@H](C)[C@H](CN(C)Cc2ccc(C(=O)Nc3ccccc3N)cc2)Oc2ccc(N(C)C)cc2C1=O	none (no result: A1 inh)
Cc1cccc(Oc2ccc(NC(=O)C3CCC(C)CC3)cc2)c1 (centres undefined)	none
CC1=C(c2ccc(C)cc2)S(=O)(=O)NC1=NC(C)C12CC3CC(CC(C3)C1)C2 (centres undefined)	none
CNC[C@@H]1Oc2ccc(NC(=O)Nc3c(C)noc3C)cc2C(=O)N([C@H](C)CO)C[C@H]1C	A1 inh 16
CC(NC(=O)Cn1cc(C(=O)C2CCCCC2)c2ccccc21)c1ccccc1 (centres undefined)	none (no result: A1 inh)
CC1=C(c2ccc(C)cc2)S(=O)(=O)NC1=NC1CCN(Cc2ccccc2)CC1	A1 inh 9.6
O=c1nc2c(-c3cccc(C(F)(F)F)c3)n[nH]n2c2ccccc12	none
CC1=C(C(=O)NC(C)C)C2(CCCCC2)OC1=O	none (no result: A1 inh)
C=C1C(=O)O[C@H]2[C@H]1C[C@H](OC(=O)/C(C)=C\C)/C(C)=C\CC[C@@]1(C)O[C@@H]21	none
C=CCn1c(Sc2ncnc3c2cnn3-c2ccccc2)nnc1-c1ccncc1	BJeLR viab HTS 69
CC(=O)NC(C)c1ccccc1 (centres undefined)	none
C=C1C(=O)OC2/C=C(\CO)C(OC(C)=O)C/C=C(/C)CC(OC(=O)/C(C)=C\CO)C12 (centres undefined)	none
Cc1nc2cc(-c3ccccc3)nn2c(C)c1CCC(=O)N1CCc2ccccc21	none (no result: A1 inh)
C/C=C(/C)C(=O)O[C@@H]1c2cc(OC)c(OC)cc2-c2c(ccc(OC)c2OC)C[C@H]2C(=O)OC[C@H]12	none
COc1ccc(C2C3C(=O)N(C(C)C)C(=O)C3ON2c2ccc(Cl)cc2)cc1 (centres undefined)	none (no result: A1 inh)
C=C1C(=O)O[C@H]2[C@H]1[C@@H](OC(=O)/C(C)=C\C)C(OC(C)=O)/C(C(=O)OC)=C\CC[C@@]1(C)O[C@H]21 (some centres undefined)	BJeLR viab HTS 68
OC(CN1CCOCC1)c1ccccc1 (centres undefined)	none
C=C1C(=O)O[C@H]2[C@H]1[C@@H](OC(=O)/C(C)=C/C)C(OC(C)=O)/C(C(=O)OC)=C\CC[C@@]1(C)O[C@H]21 (some centres undefined)	BJeLR viab HTS 61
COc1ccc(-c2nnc3ccc(SCC(N)=O)nn23)cc1	none
O=C(Cc1ccccc1)Nc1ccccc1C(F)(F)F	none

Source: PubChem
